Assay results from PubChem BioAssay (NCATS).
Where “and” joins values, the source holds several entries; their conditions need not be identical. Equal values may be shown once. Results filed as inconclusive are left out. Calls of active or inactive are those of the source. Unless noted, the call rests on the fitted dose curve; in most records, active means well fitted curve in the direction sought with a large enough effect; inconclusive means small, poorly fitted or top-dose-only effect, or another doubt; inactive means no such curve, though single readings can be large; an effect the other way counts as inactive or inconclusive.

Columns and labels:
[1] = biological target: Guanine nucleotide-binding protein G(i) subunit alpha-1 (Homo sapiens) (UniProt P63096); assay: qHTS Assay for Inhibitors of RGS12 GoLoco Motif Activity (Green Fluorophore) (AID 879);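 further: 0% = labeled peptide with Gαi1 and full inhibition = labeled peptide alone without protein; negative values mean loss of peptide binding seen as reduced polarization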
Method in brief: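 A drop in FITC polarization marked displacement of the FITC-tagged RGS12 GoLoco peptide (10 nM) from Gαi1 (50 nM). Compounds were incubated 10 min at room temperature in Tris pH 7.5 buffer containing 150 mM NaCl, 0.1 mM GDP and 0.05% NP40; unlabeled peptide titration served as control.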

[2] = biological target: Cytochrome P450 2D6 (Homo sapiens) (UniProt P10635); assay: qHTS Assay for Inhibitors and Substrates of Cytochrome P450 2D6 (AID 891); further: nearly all actives have a fitted effect of over 60% in size; further: potency means the concentration at half of the fitted maximal effect
Method in brief: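 Luminescent read-out of luciferin formed by 5 nM human CYP2D6 demethylating 30 uM Luciferin-ME EGE (Km level) over 60 min at room temperature after NADPH regeneration addition. Data normalized to full inhibition by 1.43 uM quinidine.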

[3] = biological target: Cytochrome P450 2C19 (Homo sapiens) (UniProt P33261); assay: qHTS Assay for Inhibitors and Substrates of Cytochrome P450 2C19 (AID 899); further: nearly all actives have a fitted effect of over 60% in size; further: potency means the concentration at half of the fitted maximal effect
Method in brief: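 Signal comes from luciferase acting on luciferin released by CYP2C19-mediated hydroxylation of Luciferin-H EGE, 10uM (KM). Assay mix: 5nM enzyme, 50mM KPO4; 60 min at 37C with NADPH regeneration. Data normalized against 57uM ketoconazole.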

[4] = Confirmation and Secondary Assay for Modulators of Hemoglobin Beta Chain Splicing at IVS2 654 locus (AID 910);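 further: HeLa cells stably carrying EGFP split by mutant beta-globin IVS2-654 intron; % of control where 0% means no effect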
Method in brief: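 HeLa cells stably expressing EGFP interrupted by β-globin IVS2-654 intron, seeded overnight in Opti-MEM/2% FCS, then treated 2 days at 37 °C. Restored splicing read as total peak GFP intensity per well by laser scanning cytometry (488 nm excitation, 500–520 nm emission); 500 nM antisense PNA as control.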

[5] = qHTS Assay for Identification of Small Molecule Agonists for Thrombopoietin (TPO) Signaling Pathway (AID 917); further: on the % scale 0 is the no-effect control and ±100 the full control effect
Method in brief: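 Stimulation at the TPO EC50 (26 pM final) was used to detect activators. Ba/F3 mouse cells bearing human TPO receptor and a luciferase reporter under the Glycoprotein IIb promoter were exposed to compounds for 24 hrs at 37 C.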

[6] = Confirmation and Secondary Assay for Modulators of Hemoglobin Beta Chain Splicing at IVS2 705 locus (AID 930);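 further: HeLa cells stably expressing the EGFP-705 splicing reporter; GFP fluorescence per well restored by corrected splicing of the IVS2-705 intron in EGFP; series mostly up to about 46 µM; % of control where 0% means no effect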
Method in brief: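 Assay measures total GFP intensity per well in HeLa EGFP-705 cells after 2 days with compound; mis-splicing normally truncates EGFP, so fluorescence indicates corrected splicing.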

[7] = biological target: Muscarinic acetylcholine receptor M1 (Rattus norvegicus) (UniProt P08482); assay: qHTS Assay for Antagonists of Acetylcholine Muscarinic M1 Receptor: Kinetic Measurement of Intracellular Calcium Response (AID 943);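 further: Fluo-4 calcium signal as peak divided by basal fluorescence over 4 min; series mostly up to about 35 µM; nearly all actives have a fitted effect of over 75% in size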
Method in brief: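 Read-out: peak over basal Fluo-4 fluorescence, kinetic at 1 Hz for 4 min after EC80 carbachol (100 nM final). Rat M1-CHO cells, dye loaded 1 h at 37C, compound added 10 min before agonist.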

[8] = biological target: Muscarinic acetylcholine receptor M1 (Rattus norvegicus) (UniProt P08482); assay: qHTS Assay for Antagonists of Acetylcholine Muscarinic M1 Receptor: Measurement of IP-One Response (AID 944); further: nearly all actives have a fitted effect of over 75% in size
Method in brief: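 Read-out: HTRF competition between d2-IP1 and Eu-cryptate anti-IP1 antibody, emission 620 and 665 nm. Stimulus was carbachol, EC80 (200 nM), for 30 min in M1-CHO cells (rat receptor), after 10 min compound pre-treatment.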

[9] = biological target: Pyruvate kinase (Leishmania mexicana) (UniProt Q27686); assay: qHTS Validation Assay for Inhibitors of Leishmania Mexicana Pyruvate Kinase (AID 945);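 further: 0% = DMSO only neutral control wells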
Method in brief: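 Pyruvate kinase activity of E451W LmPYK (0.2 nM) was followed as ATP output after 1 h at room temperature with 0.5 mM PEP and 0.1 mM ADP, detected by PKLight luminescence.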

[10] = Cellular Toxicity (caspase-3) N2a (AID 665);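 further: compound exposure lasted 16 h at 37 °C before readout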
Method in brief: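 Luminescent Caspase-Glo 3/7 readout in N2a mouse neuroblastoma cells after 16 h compound exposure at 37 °C. Signal scaled to DMSO (basal) and 10 uM staurosporine (100%). Concentration-response fitted with Hill equation for AC50.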

[11] = Cellular Toxicity (caspase-3) NIH 3T3 (AID 666);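 further: 0% = DMSO basal and 100% = 100 µM tamoxifen stimulation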
Method in brief: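 NIH 3T3, 1000 cells/well, 5 hr settle then 16 hr compound at 37°C; Caspase-Glo 3/7, 20 min RT, luminescence. DMSO = basal, 100 uM tamoxifen = 100%. Hill-equation AC50, qHTS.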

[12] = Cellular Toxicity (caspase-3) Renal Proximal Tubule (AID 667);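 further: cells exposed to compound for 16 hours at 37 °C before detection; 0% = DMSO basal and 100% = 10 µM staurosporine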
Method in brief: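 Freshly isolated primary rat kidney proximal tubule cells, 1000/well, treated 16 hr at 37 °C, then Caspase-Glo 3/7 luminescence after 1 hr. Normalized to DMSO and 10 uM staurosporine; AC50 from Hill fit.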

[13] = biological target: Cytochrome P450 3A4 (Homo sapiens) (UniProt P08684); assay: qHTS Assay for Inhibitors and Substrates of Cytochrome P450 3A4 (AID 884); further: series mostly up to about 57 µM; on the % scale 0 is the no-effect control and ±100 the full control effect; nearly all actives have a fitted effect of over 50% in size
Method in brief: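 Luminescent readout of luciferin produced by CYP3A4 (20 nM) dealkylation of Luciferin-PPXE, 25 uM (its KM). NADPH-driven reaction ran 60 min at RT after 10 min compound preincubation; data scaled to 57 uM ketoconazole as 100% inhibition.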

[14] = Cell Viability - LYMP2-001 (AID 921);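 further: series mostly up to about 92 µM; 0% = DMSO only and full inhibition = tetraoctylammonium bromide control wells; nearly all actives have a fitted effect of over 70% in size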
Method in brief: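 Human lymphoblastoid LYMP2-001 cells, 2500 per well, in complete medium, treated 24 h at 37 C. Viability from cellular ATP by CellTiter-Glo luminescence; AC50 from Hill-equation fits of qHTS concentration-response.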

[15] = MultiTox-Fluor Cytotoxicity Assay - LYMP1-001 - Dead Cells (AID 946);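 further: 0% = DMSO and 100% = tetraoctylammonium bromide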
Method in brief: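 In this qHTS, 15 uM tetraoctylammonium bromide defined 100% and DMSO defined basal activity. Lymphoblastoid cells (LYMP1-001, 2500 per well) received compound for 16 hr at 37 C before a fluorogenic dead-cell substrate readout at 485/520 nm.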

[16] = biological target: Cytochrome P450 3A4 (Homo sapiens) (UniProt P08684); assay: qHTS Assay for Activators of Cytochrome P450 3A4 (AID 885); further: nearly all actives have a fitted effect of over 65% in size
Method in brief: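 Using 20nM recombinant human CYP3A4 in potassium phosphate (200mM), substrate Luciferin-PPXE at 25uM, luminescent luciferin detection followed a 60-min RT NADPH reaction; data scaled to 57 uM ketoconazole.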

[17] = qHTS Assay for Identification of Small Molecule Antagonists for NFkB Signaling Pathway (AID 895; active means well fitted inhibition curve with a large enough effect in the signal ratio, with a control signal flat, not every such curve was filed as active; the % refers to the signal ratio; further: on the % scale 0 is the no-effect control and ±100 the full control effect)
Method in brief: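 ME-180 NFkB-bla cells (beta-lactamase under NFkB response element), plated overnight, treated with compound then 10 pM TNF alpha (about EC50) for 5 hrs at 37 C. LiveBLAzer FRET read at 460/530 nm emission, 405 nm excitation.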

[18] = MultiTox-Fluor Cytotoxicity Assay - LYMP1-001 - Live Cells (AID 947);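 further: 0% = DMSO only and full inhibition = tetraoctylammonium bromide control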
[19] = qHTS Assay for Identification of Small Molecule Agonists for Hypoxia Response Element Signaling Pathway (AID 914; active means well fitted activation curve with a large enough effect in the signal ratio, with a control signal flat, not every such curve was filed as active; the % refers to the signal ratio; further: potency means the concentration at half of the fitted maximal effect; on activation: % of control where 0% means no effect); settings: ME-180 (cervical carcinoma) HRE-bla reporter, beta-lactamase ratio, CoCl2, 17 h; activation: hits give high values
Method in brief: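 Compounds in a titration series were added to ME-180 reporter cells alongside an EC50 level of CoCl2. After 17 hours, beta-lactamase activity was read as the 460nm/530nm emission ratio of CCF4, giving AC50 values.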

[20] = qHTS Assay for Identification of Small Molecule Antagonists for Thrombopoietin (TPO) Signaling Pathway (AID 918); settings: TPO-dependent cell signaling reporter, antagonist mode; further: potency means the concentration at half of the fitted maximal effect; nearly all actives have a fitted effect of over 60% in size
Method in brief: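 Luminescence read-out: GPIIb-promoter luciferase in Ba/F3 cells carrying human TPO receptor. Compounds added with 26 pM TPO (EC50), 24 hrs, 37 C, 5% CO2; cells deprived of IL-3 overnight beforehand. Inhibition of signal scored.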

Chain of Muscarinic acetylcholine receptor M1 (Rattus norvegicus) (P08482 whole entry, looked up): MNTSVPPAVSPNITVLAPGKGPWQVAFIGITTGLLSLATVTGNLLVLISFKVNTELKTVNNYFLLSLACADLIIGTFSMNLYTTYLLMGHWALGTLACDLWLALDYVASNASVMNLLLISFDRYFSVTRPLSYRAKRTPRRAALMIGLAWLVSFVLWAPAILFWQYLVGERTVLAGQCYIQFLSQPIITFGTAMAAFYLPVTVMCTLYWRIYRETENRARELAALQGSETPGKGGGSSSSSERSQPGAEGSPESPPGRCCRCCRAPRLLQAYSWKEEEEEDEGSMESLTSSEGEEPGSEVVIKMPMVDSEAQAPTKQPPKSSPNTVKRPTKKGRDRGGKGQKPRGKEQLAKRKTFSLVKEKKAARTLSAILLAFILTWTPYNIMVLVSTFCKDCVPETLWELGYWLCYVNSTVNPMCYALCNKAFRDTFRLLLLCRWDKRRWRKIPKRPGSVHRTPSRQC
Chain of Pyruvate kinase (Leishmania mexicana) (Q27686 2-499 E452W): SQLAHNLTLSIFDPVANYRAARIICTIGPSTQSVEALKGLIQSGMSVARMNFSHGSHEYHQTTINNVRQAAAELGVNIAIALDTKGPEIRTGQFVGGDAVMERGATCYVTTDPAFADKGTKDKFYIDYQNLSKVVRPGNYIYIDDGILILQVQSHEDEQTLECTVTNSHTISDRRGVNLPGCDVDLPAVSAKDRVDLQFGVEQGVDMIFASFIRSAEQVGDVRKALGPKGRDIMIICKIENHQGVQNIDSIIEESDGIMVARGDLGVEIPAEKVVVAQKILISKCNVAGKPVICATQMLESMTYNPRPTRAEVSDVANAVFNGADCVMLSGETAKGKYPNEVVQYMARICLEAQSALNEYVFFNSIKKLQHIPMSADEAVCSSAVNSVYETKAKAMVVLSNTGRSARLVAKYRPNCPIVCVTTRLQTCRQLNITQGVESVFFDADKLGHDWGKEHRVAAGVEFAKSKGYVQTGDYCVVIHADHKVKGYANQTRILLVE
Chain of Cytochrome P450 2D6 (Homo sapiens) (P10635 whole entry, looked up): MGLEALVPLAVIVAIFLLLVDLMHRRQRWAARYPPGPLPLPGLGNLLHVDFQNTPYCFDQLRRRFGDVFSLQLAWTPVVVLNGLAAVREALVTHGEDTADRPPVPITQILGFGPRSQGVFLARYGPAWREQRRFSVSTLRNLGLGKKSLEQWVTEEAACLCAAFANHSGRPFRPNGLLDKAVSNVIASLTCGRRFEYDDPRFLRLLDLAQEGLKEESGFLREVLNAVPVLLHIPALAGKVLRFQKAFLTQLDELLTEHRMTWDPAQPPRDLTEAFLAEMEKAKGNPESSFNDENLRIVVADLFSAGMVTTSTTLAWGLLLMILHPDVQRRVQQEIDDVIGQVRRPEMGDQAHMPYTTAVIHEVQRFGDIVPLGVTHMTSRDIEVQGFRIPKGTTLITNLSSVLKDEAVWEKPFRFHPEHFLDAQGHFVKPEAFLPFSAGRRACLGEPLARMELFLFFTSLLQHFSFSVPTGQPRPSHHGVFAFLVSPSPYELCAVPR
Chain of Cytochrome P450 2C19 (Homo sapiens) (P33261 whole entry, looked up): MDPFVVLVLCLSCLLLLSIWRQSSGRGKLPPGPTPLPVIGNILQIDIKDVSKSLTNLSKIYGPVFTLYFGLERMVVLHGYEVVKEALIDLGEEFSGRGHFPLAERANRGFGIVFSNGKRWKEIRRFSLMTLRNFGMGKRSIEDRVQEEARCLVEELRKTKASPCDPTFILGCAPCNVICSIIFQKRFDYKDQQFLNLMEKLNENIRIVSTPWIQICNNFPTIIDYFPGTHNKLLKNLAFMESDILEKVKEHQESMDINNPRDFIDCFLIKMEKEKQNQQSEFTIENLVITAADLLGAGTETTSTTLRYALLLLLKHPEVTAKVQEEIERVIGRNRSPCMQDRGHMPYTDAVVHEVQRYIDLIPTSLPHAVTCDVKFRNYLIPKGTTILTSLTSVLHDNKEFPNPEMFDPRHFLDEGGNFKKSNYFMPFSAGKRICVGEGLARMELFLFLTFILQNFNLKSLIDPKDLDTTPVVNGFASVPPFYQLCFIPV
Chain of Guanine nucleotide-binding protein G(i) subunit alpha-1 (Homo sapiens) (P63096 whole entry, looked up): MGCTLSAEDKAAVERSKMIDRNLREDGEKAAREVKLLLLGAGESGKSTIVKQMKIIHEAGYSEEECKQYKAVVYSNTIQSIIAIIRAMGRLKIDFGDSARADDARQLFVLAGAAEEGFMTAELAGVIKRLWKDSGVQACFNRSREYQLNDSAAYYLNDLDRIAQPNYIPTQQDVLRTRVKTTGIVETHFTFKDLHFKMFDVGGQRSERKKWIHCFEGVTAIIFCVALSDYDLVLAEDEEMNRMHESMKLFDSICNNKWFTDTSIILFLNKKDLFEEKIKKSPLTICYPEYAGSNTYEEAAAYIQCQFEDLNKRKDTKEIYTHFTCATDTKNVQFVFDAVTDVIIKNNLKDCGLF
Chain of Cytochrome P450 3A4 (Homo sapiens) (P08684 whole entry, looked up): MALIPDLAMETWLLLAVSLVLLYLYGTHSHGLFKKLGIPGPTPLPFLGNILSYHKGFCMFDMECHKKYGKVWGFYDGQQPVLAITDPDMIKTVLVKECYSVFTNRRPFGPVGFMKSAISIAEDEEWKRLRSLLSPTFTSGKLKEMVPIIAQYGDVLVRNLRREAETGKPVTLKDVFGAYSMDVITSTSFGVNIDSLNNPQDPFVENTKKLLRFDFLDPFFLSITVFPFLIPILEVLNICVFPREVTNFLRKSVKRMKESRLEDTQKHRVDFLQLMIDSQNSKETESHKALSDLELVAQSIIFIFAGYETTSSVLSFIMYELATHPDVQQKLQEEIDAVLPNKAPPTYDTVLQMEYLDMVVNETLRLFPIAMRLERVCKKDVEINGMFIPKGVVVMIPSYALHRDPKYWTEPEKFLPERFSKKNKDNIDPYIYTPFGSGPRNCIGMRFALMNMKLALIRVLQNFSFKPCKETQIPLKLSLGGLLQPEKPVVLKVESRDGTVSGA

N=c1nc(N2CCCCC2)cc(N)n1O
inactive: outcome [1] | Potency [2] | Potency [3] | Potency [4] | outcome [5] | Potency [6] | Potency [7] | Potency [8] | outcome [9]

CCCC(CCC)C(=O)O
inactive: outcome [10] | outcome [11] | outcome [12] | outcome [1] | Potency [13] | Potency [4] | outcome [5] | Potency [14] | Potency [6] | outcome [9] | outcome [15]

Nc1nc2c(ncn2COCCO)c(=O)[nH]1
inactive: outcome [1] | Potency [13] | outcome [5] | Potency [6] | outcome [9]

Cc1oncc1C(=O)Nc1ccc(C(F)(F)F)cc1
inactive: outcome [1] | outcome [16] | Potency [2] | Potency [17] | Potency [3] | Potency [4] | Potency [6] | outcome [9]

O=c1[nH]cnc2[nH]ncc12
inactive: outcome [10] | outcome [11] | outcome [12] | outcome [1] | Potency [13] | Potency [2] | Potency [3] | Potency [4] | outcome [5] | Potency [14] | Potency [6] | outcome [9] | outcome [15] | outcome [18]

CCOC(=O)C1=C[C@@]2(CC)CCCN3CCc4c(n1c1ccccc41)[C@H]32
active: Potency [2] 39.8 µM and 6.31 µM
inactive: outcome [1] | outcome [16] | Potency [3] | outcome [5] | Potency [8] | outcome [9]

O=c1n(CCCN2CCN(c3cccc(Cl)c3)CC2)nc2ccccn12
inactive: outcome [1] | Potency [13] | Potency [4] | outcome [5] | Potency [6] | Potency [8] | outcome [9]

CCOC(=O)N1CCC(=C2c3ccc(Cl)cc3CCc3cccnc32)CC1
inactive: outcome [1] | Potency [17] | Potency [4] | Potency [6] | outcome [9]
active: Potency [19] 15.8 µM

NNCCc1ccccc1
inactive: outcome [1] | outcome [16] | Potency [4] | outcome [5] | Potency [6] | outcome [9]
active: Potency [2] 6.31 µM and 2.51 µM | Potency [3] 794 nM and 316 nM

NCCc1ccc(O)c(O)c1
inactive: outcome [1] | Potency [4] | Potency [6] | Potency [7] | Potency [8] | outcome [9]

Nc1nc2ccc(OC(F)(F)F)cc2s1
inactive: outcome [1] | outcome [5]

Clc1cccc(Cl)c1NC1=NCCN1
active: Potency [3] 5.01 µM
inactive: outcome [1] | outcome [5] | outcome [9]

CC(C)(C)NCC(O)c1ccc(O)c(CO)c1 (stereo not given)
inactive: Potency [4] | Potency [6]

CN1CCN(CCCN2c3ccccc3Sc3ccc(C(F)(F)F)cc32)CC1
inactive: outcome [1] | Potency [4] | Potency [6] | outcome [9]
active: Potency [20] 15.8 µM

Cc1[nH]c(=O)c(C#N)cc1-c1ccncc1
inactive: outcome [1] | outcome [5] | outcome [9]

CCc1ccc(CCOc2ccc(CC3SC(=O)NC3=O)cc2)nc1 (stereo not given)
inactive: outcome [16] | Potency [4] | Potency [6]

COc1ccc2nc(S(=O)Cc3ncc(C)c(OC)c3C)[nH]c2c1 (stereo not given)
inactive: outcome [16] | Potency [2] | activation [19] -6.85% and -23.9%

CCCc1nc2c(C)cc(-c3nc4ccccc4n3C)cc2n1Cc1ccc(-c2ccccc2C(=O)O)cc1
inactive: Potency [4] | Potency [6]

O=C(O)COCCN1CCN(C(c2ccccc2)c2ccc(Cl)cc2)CC1 (stereo not given)
inactive: Potency [4] | Potency [6]

Cc1[nH]c(=O)c(C#N)cc1-c1ccc2nccn2c1
inactive: outcome [1] | outcome [5] | Potency [8] | outcome [9]

Cc1ccc2c(c1)C(=O)[C@@]1(O)CCN(c3ccccc3)C1=N2
active: Potency [3] 7.94 µM

O=NN(CCCl)C(=O)NCCCl
inactive: outcome [1] | Potency [4] | outcome [5] | Potency [6] | outcome [9]

N#Cc1ccc(C(c2ccc(C#N)cc2)n2cncn2)cc1
inactive: activation [19] -2.88%

CCN(CC)CCCC(C)Nc1ccnc2cc(Cl)ccc12 (stereo not given)
inactive: Potency [4] | Potency [6]

CCCc1nn(C)c2c(=O)[nH]c(-c3cc(S(=O)(=O)N4CCN(C)CC4)ccc3OCC)nc12
inactive: Potency [4] | Potency [6]

CC(C[N+](C)(C)C)OC(N)=O (stereo not given)
inactive: Potency [13] | Potency [4] | Potency [6]

Cc1cn[nH]c1
inactive: outcome [1] | outcome [5] | outcome [9]

Cc1cc2c(C(C)C)c(O)c(O)c(C=O)c2c(O)c1-c1c(C)cc2c(C(C)C)c(O)c(O)c(C=O)c2c1O
inactive: Potency [4] | Potency [6]

CNC[C@H](O)c1cccc(O)c1
inactive: outcome [1] | outcome [5] | Potency [7] | Potency [8] | outcome [9]

NC(=O)c1ccc(-c2nc(-c3ccc4c(c3)OCO4)c(-c3ccccn3)[nH]2)cc1
inactive: outcome [16]

CCN(c1ccccc1)c1cc(NC)[n+](C)c(C)n1
active: Potency [2] 3.98 µM

Cc1ccccc1C(OCCN(C)C)c1ccccc1 (stereo not given)
inactive: Potency [4] | Potency [6]

CCn1cc(C(=O)O)c(=O)c2cc(F)c(N3CCNC(C)C3)c(F)c21 (stereo not given)
inactive: Potency [13] | Potency [4] | Potency [6]

NC[C@H](O)c1ccc(O)c(O)c1
inactive: outcome [1] | outcome [9]

CCN(CC)CCCC(C)Nc1nc(C)cc(Nc2ccc3nc(C)cc(N)c3c2)n1 (stereo not given)
inactive: Potency [13]
